Consider 111 compounds from ChEMBL document CHEMBL4513216, “Probing the Open Global Health Chemical Diversity Library for Multistage-Active Starting Points for Next-Generation Antimalarials” (ACS Infect Dis, 2020).

Each structure is given as a SMILES string. The whole screen tested about 69,000 compounds, of which about 8,600 (12%) showed an effect of 50% or more. This excerpt belongs to a sample that is enriched for strong results.

This assay concerns Plasmodium berghei. As to the kind of experiment: Screen against P. berghei liver stage (PbLuc), transformed with Luciferase, at 10uM. Type of assay: functional, HepG2. Conditions: tested at 10 uM.
Take `CC(NCC(F)(F)F)c1ccc(S(C)(=O)=O)c(F)c1` (stereo unspecified): the INHIBITION worked out at -45.3%. For `CN1CCOC(CNCCOc2cccc(C#N)c2)C1` (stereo unspecified), the INHIBITION is given as 66.7%. Next, `COCCN1CCC(c2ncc(C(=O)N3CCOCC3)c(C)n2)CC1`: -2.09%. As for `NC(=O)c1c[nH]nc1NC(=O)c1ccc(Cl)cc1`, the INHIBITION came out at -6.3%. Next, `Cc1c(NCc2ccccc2C#N)cccc1-n1cnnn1`: 62.4%; `CC(C)c1ccc(N2CCc3onc(-c4ccc(F)c(F)c4)c3C2)nn1`: 40.3%. Next, `COCCCNC(=O)Cn1c(-c2cccc(Cl)c2)nc(C)cc1=O`: 14.6%. In the case of `Cc1cc(C)n(CC2CN(CC(=O)N3CCC3)CCO2)n1` (stereo unspecified) it was 8.64%; in that of `Cc1ccc(C2(CN(C)Cc3sccc3C)CCNCC2)nc1`, 6.66%; in that of `Cc1ccc(CC(=O)N2CCC(Nc3ccc(C)nn3)CC2)cn1`, 1.78%. As to `O=C(c1cncs1)N1CCCC1c1ccn[nH]1` (stereo unspecified), the INHIBITION amounted to -28.6%.

For the compound `O=C(Nc1ccccc1)C1CCCN(c2cc(-n3cncn3)ncn2)C1` (stereo unspecified), the INHIBITION came out at 50.2%. In the case of `O=C(NCc1ccc(Cl)cc1)N1CCN(CC(O)C2CC2)CC1` (stereo unspecified) it was 25.9%; in that of `Cc1nc(NC(=O)C(C)n2ncc(Br)c2C)sc1C` (stereo unspecified), 21.5%; in that of `COc1ccnc(CN(C)C(=O)CSc2nnc(N)s2)c1`, 71.4%. For `CCOCC(=O)N1C[C@H]2CCC[C@@]2(COC)C1`, the INHIBITION is listed as -0.284%. With `CN(C)Cc1ccnc(C2CCCN2Cc2cc[nH]n2)n1` (stereo unspecified), the INHIBITION is on record as 29.6%. In the case of `COc1ccc(CN2CC[C@@H]3[C@H]2CCC(=O)N3c2cnn(C)c2)cc1` it was 61.9%; in that of `CCOCCC(=O)NCc1ccnc(NC2CC2)c1`, 41.5%. For `Cc1nn(C)c2ncc(CNCCc3ccccn3)cc12`, the INHIBITION is 39.7%. In the case of `CN(CCNC(=O)N1CCN(Cc2ccon2)CC1)C1CCCC1` it was -6.02%; in that of `CC(=O)c1ccc(S(=O)(=O)NCC2CCN(c3cnccn3)CC2)cc1`, 35%; in that of `CCOc1c(F)cccc1C(=O)N(C)CCc1ccccn1`, 24.7%. Next, `CCn1cc(NC(=O)C(C)n2ncc(Cl)c2C)c(C(=O)OC)n1` (stereo unspecified): 6.83%. In the case of `Cc1cc(CN2CCOC(CNc3cccnn3)C2)no1` (stereo unspecified) it was 7.12%; in that of `CC(C)c1nccn1-c1cccc(C2CCN(C)CC2)n1`, 58%; in that of `CC(C)C(=O)N1CCc2onc(C(=O)NCCN(C)C)c2C1`, 39.4%.

Take `Cc1n[nH]c(C)c1NC(=O)CN1CCCC1c1c(C)nn(C)c1C` (stereo unspecified): the INHIBITION is 9.54%.

`CCN(CC)Cc1nc2c(o1)CN(C(=O)c1ccncc1F)C2`: the INHIBITION was 3.17%. Consider `Cn1ccc(CN2CCC(CO)CC2)cc1=O`, for which the INHIBITION amounted to -10.8%. In the case of `O=C(c1nccc2ccccc12)N1CCCCC1Cn1cccn1` (stereo unspecified) it was 3.73%; in that of `COCc1noc(-c2ccc(N3CCCCC3CO)nc2)n1` (stereo unspecified), 90.1%; in that of `CCc1ccc(CN2CCc3ncnc(N4CCOCC4)c3CC2)o1`, 12.7%. In the case of `CN(Cc1ccccn1)C1CCC[C@@H]2CN(CC3CC3)C[C@H]12` (stereo partly specified) it was 22.2%; in that of `COc1ccc(-c2nnsc2C(=O)N2CCC(C(N)=O)CC2)cc1`, 90.4%. Next, `CC(=O)N1CCCC2(C1)CN(C(=O)C1CCCCC1)CCO2` (stereo unspecified): 9.97%. On to `Cc1nc(-c2ccsc2)ccc1C(=O)NCCN1CCN(C)CC1`, for which the INHIBITION worked out at 18.515%. As for `Cc1ccc(CC2COCCN(S(=O)(=O)c3ccccc3)C2)nc1` (stereo unspecified), the INHIBITION worked out at 1.62%.

`CCC1(CO)CCCN(C(=O)c2ccc(N3CCN(C)CC3)cc2)C1` (stereo unspecified): the INHIBITION turned out to be 53.5%.

As to `CNc1ccnc(N2C[C@@H](C)[C@](O)(C3CC3)C2)n1`, the INHIBITION was 39.9%. Next, `Cc1cccnc1NC(=O)c1ccc(F)c(S(=O)(=O)NC2CC2)c1`: 20.9%. Next, `C[C@H]1C[C@H]2CN(S(=O)(=O)c3ccc(F)cc3)CC[C@H]2O1`: -7.28%; `COc1ccc(NC(=O)CCC(C)C)c(N2CCN(C(C)=O)CC2)n1`: 68.8%. In the case of `CC(C)N1CCC(Nc2ccn(Cc3ccccn3)n2)C1=O` (stereo unspecified) it was 38.7%; in that of `Cc1nc(-n2cnnc2)ccc1-c1cccc2c1CCNC2`, 61.1%; in that of `CCOC(=O)N1CCN(C(=O)C(CC)n2cccn2)CC1` (stereo unspecified), 31.2%. In the case of `c1ccc(OCCCN2CCN(c3ccc4nncn4n3)CC2)cc1`, the INHIBITION stood at 86.1%. In the case of `c1csc(CN2CCc3c(CNc4nncs4)cncc3C2)c1` it was 42.7%; in that of `CC(Nc1cccc2c1OCCO2)C(=O)Nc1ccc(S(N)(=O)=O)cc1` (stereo unspecified), -24.9%. Regarding `CCN1CC(C(=O)NCCCc2nc(C)c(C)s2)CC1=O` (stereo unspecified), the INHIBITION was determined as 45.8%. Next, `N#Cc1cccnc1N1CCCC(CO)(Cc2ccccc2F)C1` (stereo unspecified): -17.2%. Next, `CC(C)Cc1noc(CN2CCCN(C(=O)c3ccccc3Cl)CC2)n1`: 37.2%; `O=C1[C@H]2CN(Cc3ccncc3)C[C@H]2CN1c1cncnc1`: 32.8%; `COc1ccc(C(=O)C2CCCN(Cc3cc(C)n[nH]3)C2)c(OC)c1` (stereo unspecified): 68.5%. Turning to `CC(C)NC(=O)CN(C)C(=O)c1c(Cl)c2ccccc2n1C`, the INHIBITION is listed as 15.8%. In the case of `Cc1ccoc1C1=NNC(=CN2CCn3c(nnc3C3CC3)C2)O1` it was 5.97%; in that of `Cc1cc(CN2C[C@@H]3COC[C@]3(CN(C)C)C2)no1`, 18.8%; in that of `O=C1CCC(c2ccc(Cl)cc2)=NN1CN1CCSCC1`, 6.34%. In the case of `CNC(=O)c1cn[nH]c1C1CCN(Cc2sccc2C)C1` (stereo unspecified) it was -14.1%; in that of `Cc1ncsc1-c1ccn(CC(=O)Nc2cnn(C)n2)n1`, 85.7%; in that of `CNC(=O)c1cccc(CCNS(C)(=O)=O)c1`, 21.3%.

In the case of `COc1ccc2c(c1)OCC(Cc1ccnc(N)n1)C2` (stereo unspecified), the INHIBITION came to 11%. Turning to `O=C1CC[C@H]2[C@H](CCN2c2ncc(F)cn2)N1c1ccccc1`, the INHIBITION amounted to 49.4%. In the case of `COc1ccccc1CN1C[C@@H]2COC[C@]2(COc2cccnc2)C1` it was -8.94%; in that of `Cc1cccc(S(=O)(=O)N2CCCC3(CCCN3S(C)(=O)=O)C2)c1` (stereo unspecified), -61.6%; in that of `COc1cccc(N2CC3(CCN(c4cc(OC)ncn4)C3)CC2=O)c1` (stereo unspecified), 34.6%. Next, `CC1CN(Cc2nccn2C)CCN1c1ccc2nncn2n1` (stereo unspecified): 57.4%. In the case of `COc1ccc(C(=O)Nc2c(C)nc3cccc(C)n3c2=O)cc1` it was 31.7%; in that of `CSCC(=O)N1CCCC(CCC(=O)N(C)CCc2ccccn2)C1` (stereo unspecified), 29.2%; in that of `CC1c2ncc(COCC3CC3)n2CCN1C(=O)c1ccnnc1` (stereo unspecified), -27%. Consider `O=C(c1ccccn1)N1C[C@H]2CC[C@@H](C1)N(C(=O)CCC(F)(F)F)C2`, for which the INHIBITION turned out to be 6.33%. In the case of `COCCNC(=O)Cn1cc(NC(=O)c2cc(Cl)c(Cl)n2C)cn1` it was 12.9%. On to `Cc1nccn1CCCC(=O)N1CCCN(c2cccnn2)CC1`, for which the INHIBITION stood at 10%.

Consider `OC1CCN(C2CCN(Cc3cccc(Cn4cccn4)c3)CC2)CC1`, for which the INHIBITION is 24.9%. Next, `CC(NC(=O)NCc1cccc(F)c1)(C(=O)O)c1ccco1` (stereo unspecified): 4.52%. Turning to `c1coc(-c2noc(CN3CCc4cncnc4C3)n2)c1`, the INHIBITION came out at 26.43%. In the case of `CCn1cc(NC(=O)C2CCN(CC(=O)NC(C)(C)CC)CC2)cn1` it was 10%; in that of `Cc1nc(CN2CCC(O)(c3ccccc3F)CC2)c2ccccn12`, 23.9%.

For the compound `CC(=O)N1CCC(c2ccnc(Nc3ccc(C)cn3)n2)C1` (stereo unspecified), the INHIBITION amounted to -55%. Regarding `Cc1ccc(N2CCc3sc(C(=O)NCCN4CCCC4)cc32)nn1`, the INHIBITION came to -15.2%. In the case of `Cc1nn(C)c(C)c1C1CCCN1Cc1nc(C)c2ccccc2n1` (stereo unspecified) it was 12.7%; in that of `O=C(c1c[nH]c(=O)cn1)N1C[C@H]2CC[C@@H](C1)N(Cc1ccccc1)C2`, 17.2%; in that of `CCc1ncc(C(=O)N2CCN(Cc3ncccc3C)CC2)cn1`, 7.25%. Next, `COc1ccccc1NCc1cscn1`: 27.5%; `COc1ccnc(NC2CCN(CC(=O)Nc3ccccc3)CC2)n1`: 60.8%. In the case of `Cc1nc(C)c(C(=O)NCC(c2ccccc2Cl)N2CCOCC2)s1` (stereo unspecified), the INHIBITION amounted to 62.3%. Next, `CC(C)=CCN1CCN(Cc2cccc(C)n2)CC1CCO` (stereo unspecified): 67.4%; `CCNC(=O)NC(=O)C(C)Nc1ccccc1OCCOC` (stereo unspecified): 29.8%. Next, `CCC(C)Nc1ccc(-c2nc(-c3cccc(OC)c3OC)no2)cn1` (stereo unspecified): 33.9%; `COc1ccccc1CNC(=O)CN(C)C(C)c1ccon1` (stereo unspecified): -13.6%. In the case of `O=C1CCC(c2ccc(Cl)cc2)=NN1CN1CCCCCC1` it was -52.7%. Regarding `COc1cc(CNCc2ccnc(N3CCCC3)c2)cc(OC)c1`, the INHIBITION was determined as 59.6%. In the case of `COc1cccc(C2(C(=O)NC3CCc4nccn4C3)CCCC2)c1` (stereo unspecified) it was 34.6%; in that of `COc1ccc(CCN(C)CCS(=O)(=O)c2ccc(Cl)cc2)cc1OC`, 63.7%. In the case of `CCOCC1CN(Cc2ccc3c(c2)OCO3)Cc2ncn(C)c21` (stereo unspecified) it was 23.3%. Next, `Cc1c(C(C)NC(=O)Nc2ccc(F)cc2F)cnn1C` (stereo unspecified): 44.3%.

Turning to `O=S1(=O)COCCN1Cc1ccc(F)c(C(F)(F)F)c1`, the INHIBITION is 19.4%.

Turning to `CCOc1cc(CN(C)CCCO)ccc1OC(F)F`, the INHIBITION is given as 31.4%. In the case of `O=C(Nc1ccccn1)c1csc(NC2CCCC2)n1` it was -32.8%. Next, `COc1cccc2c1OCC(C(=O)NCCc1nc3c(s1)CCC3)C2` (stereo unspecified): 40.6%. In the case of `COc1ccc(CCNC(=O)c2ccc(=O)n(C)c2)c(Cl)c1` it was 1.74%; in that of `CC(=O)Nc1cc(C(C)(C)C)sc1C#N`, -52.4%.

For the compound `CC(C)n1nnc(CC(=O)NCC2(c3ccccc3F)CCOCC2)n1`, the INHIBITION came to 27.05%. Next, `Cc1nc(CNC(=O)NCC2(C)CCCc3ccccc32)no1` (stereo unspecified): -21.9%. In the case of `Cc1cnc(C)c(N2CCN(Cc3ccc(C)c(C)c3)CC2)n1`, the INHIBITION is given as 75%.

For the compound `COc1cccc(CN2CC[C@H]3[C@@H](C2)[C@H](c2ccsc2)CN3C(C)=O)c1`, the INHIBITION was determined as 61.9%. As for `CC(C)c1nnc(CN2CCCC(c3cc(C(N)=O)[nH]n3)C2)o1` (stereo unspecified), the INHIBITION is 33.7%. In the case of `COc1ccc(-c2noc(C3=NN(C)C(=O)CC3)n2)cc1OC` it was -17.8%; in that of `CCS(=O)(=O)N1CCc2c(CN3CCOCC3)cncc2C1`, 92.1%; in that of `Cc1noc(C)c1C(=O)N1Cc2ncn(C)c2C(COCC2CC2)C1` (stereo unspecified), 58.4%. Next, `CC(C)=CCCC1(C)C=Cc2c(cc(C)n(CC(=O)O)c2=O)O1` (stereo unspecified): 18.3%.
